cytoskel mod: cytoskeleton assembly modification; 91,000 tested, 0.18% active; AID 836; HUVEC TNFa F-actin phalloidin imaging, high content; inhibition, % at 2 µM;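 active = inhibition above the batch mean plus 3 SD and confirmed as a hit by visual image inspection, cut at about 30% in these data, passing the limit was not always enough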
HUVEC tox TNFa: toxic to HUVEC cells under TNF alpha stimulation; HUVEC TNFalpha-stimulated, Hoechst cell count, imaging; AID 848; cell count reduction, % at 2 µM; 93,000 tested, 0.17% active;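 active = cell count reduction exceeding the screen mean by over 5 SD, scaled to untreated wells per plate, cut at about 78% in these data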;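 also: cells counted after 24 h of TNF alpha exposure following the 1 h pretreatment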
E-sel TNF inh: TNF alpha driven E-selectin expression inhibition; HUVEC TNFa-induced E-selectin immunofluorescence, high content; inhibition, % at 2 µM; 120,000 tested, 0.71% active;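 active = inhibition above the batch mean plus 3 SD, and confirmed as a hit on visual image review, cut at about 43% in these data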;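 also: 0% = TNF-stimulated DMSO wells and 100% = unstimulated control wells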
VCAM1 TNFa inh: reduces TNF alpha induced VCAM1 expression in HUVEC | HUVEC TNFa-induced VCAM-1 immunofluorescence, high-content imaging | inhibition, % at 2 µM | 95,000 tested, 0.48% active | AID 802;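 active = inhibition above the batch mean plus 3 SD, with images confirmed as a hit by eye, cut at about 37% in these data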;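 also: 0% = TNF-stimulated DMSO wells and 100% = unstimulated control wells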
The depositor's hits bear a star; ? = inconclusive; . = no result shown. In the library only some 1.2% were active in any assay of this set; here they are far more common.

SMILES	cytoskel mod	HUVEC tox TNFa	E-sel TNF inh	VCAM1 TNFa inh
CSCCC(NC(=O)OCc1ccccc1)C(=O)O (configuration not stated)	18	-24	-18	97*
CCS(=O)(=O)N1CCC(C(=O)NC2CCCCC2)CC1	31*	-20	10	0
COCCNC(=O)c1cc2nc3c(c(C(F)(F)F)n2n1)CCc1ccccc1-3	.	.	29	.
COCCNC(=O)c1ccccc1NC(=O)c1cccc([N+](=O)[O-])c1C	.	.	60*	.
COc1ccc([N+](=O)[O-])cc1N(CC(=O)NCC1CCCO1)S(C)(=O)=O (configuration not stated)	.	.	18	.
O=C1C(=O)N(CCc2c[nH]c3ccccc23)C(c2cccnc2)/C1=C(/O)c1ccccc1 (configuration not stated)	.	.	24	.
CCOC(=O)c1nnc(-c2ccc(C)cc2)nc1Oc1ccc(Cl)cc1Cl	11	16	63*	9
N=c1sccn1CC(=O)NCCc1ccc(Cl)cc1	0	0	81*	-11
O=C(Nc1cccs1)Nc1c(F)c(F)c(F)c(F)c1F	.	.	69*	.
Nc1ccc(Br)cc1-c1nc2ccccc2[nH]c1=O	.	.	100*	.
Cc1ccccc1Cn1c(C(=O)OC(C)C)cc2c1ccn2C	-10	3	-16	12
COc1ccccc1NC(=O)CSc1nnc2ccc(-c3cccnc3)nn12	.	.	82*	.
O=C(O)CCc1ccc(-c2ccc(Br)cc2)o1	-22	-4	.	12
Cc1cc(S(=O)(=O)Nc2ccc(F)cc2)c(C)s1	2	-10	9	-10
CC(=O)Nc1ccccc1OCC(=O)NCC(F)(F)F	.	.	-22	.
CCN1C(=O)c2cccc3c(NC(=O)c4cccc(N5C(=O)CCC5=O)c4)ccc1c23	-25	-18	60*	1
COc1ccc(C(=O)c2c(C(F)(F)F)oc3c2C(=O)c2ccccc2C3=O)cc1	-34	30	-5	94*
Nc1ccc2c(c1)N1CCN=C1S2	0	-19	73*	11
Cc1ccc(S(=O)(=O)N=S(CCO)CCO)cc1	.	.	13	.
O=C(NCCc1ccccc1)C1CCCN(S(=O)(=O)c2cccc3nsnc23)C1 (configuration not stated)	.	.	-13	.
Cc1nc(NC(=O)c2oc3ccccc3c2C)sc1C(=O)N(C)C	-12	0	96*	-4
CCOC(=O)Cc1csc(NC(=O)COc2ccc(OC)cc2)n1	10	5	91*	-9
Cc1cc(-c2ccco2)n(CC(=O)NCc2ccco2)n1	2	-19	76*	3
COc1ccc2c(=O)c(-c3cnn(-c4ccccc4)c3)c(C)oc2c1	-16	-6	-40	3
COc1ccc(-c2cc(C(F)(F)F)n3nc(C(=O)Nc4cc(C)on4)cc3n2)cc1OC	-15	-1	8	95*
SMILES	cytoskel mod	HUVEC tox TNFa	E-sel TNF inh	VCAM1 TNFa inh
O=C(Nc1ccc(CN2CCCCC2)cc1)Nc1ccc(Br)cc1Cl	.	.	51	.
COc1ccc(C2C3=C(CC(C)(C)CC3=O)Nc3cc4c(cc32)OCO4)cc1 (configuration not stated)	-25	5	6	16
O/N=C\c1cccn1-c1ccc(Br)cc1	-15	8	8	-18
COc1ccc(C(=O)Nc2cc(C(=O)c3ccccc3)c(C)oc2=O)cc1	-28	-5	.	3
COc1ccc(OCCCC(=O)Nc2cc([N+](=O)[O-])ccc2C)cc1	-14	3	-17	-15
O=C(c1ccc(Cl)cc1)N1CCCC(c2ccccc2)=N1	15	1	100*	16
Cc1ccc2nc(C)cc(Nc3ccc4c(c3)OCCO4)c2c1	5	-14	-4	22
CC(=O)c1nnn(-c2nc(N)nc(N(c3ccccc3)c3ccccc3)n2)c1C	60	-13	61*	4
CCC(CC)C(=O)N(c1ccc(F)cc1)C1C=CS(=O)(=O)C1 (configuration not stated)	-22	-33	.	11
Cc1ccc(-c2nnc(SCC(=O)N/N=C/c3ccc(C)s3)n2-c2ccc(C)cc2)cc1	.	.	6	.
Cc1nc2ccccc2c(=O)n1/N=C/c1cccnc1	-2	.	-20	19
CC(C)=C1SC(N2CCN(c3ccc(C)cc3)CC2)=NC1=O	-4	-15	63*	12
COc1ccc(NC(=O)/C(Cl)=C(/Cl)S(=O)Cc2ccccc2Cl)cn1 (configuration not stated)	.	.	100*	.
COCCN1C(=O)N(c2cccc(C)c2)C(=O)C1CC(=O)Nc1ccc(F)cc1 (configuration not stated)	-12	-7	80*	8
Cc1ccccc1-n1c(SCC(=O)N/N=C/c2sccc2C)nc2ccccc2c1=O	.	.	1	.
CCn1c(CN2CCN(c3ccc(Cl)cc3)CC2)nc2ccccc21	10	-19	14	58*
Cc1ccc(S(=O)(=O)N2CCOCC2)cc1C(=O)OCC(=O)N1c2ccccc2NC(=O)C1(C)C	-7	-7	-14	-12
Cc1ccc(NC(=O)CC2NCCNC2=O)cc1 (configuration not stated)	-3	-8	-3	2
Oc1ccc(N2CCN(c3ncnc4sc5c(c34)CCC5)CC2)cc1	23	-18	.	86*
O=c1cc(C(Cl)(Cl)Cl)oc2c1ccc1ccccc12	-10	30	12	80*
CCN(CC)C(=O)CC(c1ccc(F)cc1)c1ccc(OC(C)C)cc1 (configuration not stated)	.	.	7	.
CNC(=S)NCCc1cc2c(OC)ccc(OC)c2[nH]c1=O	.	.	-35	.
CC(C)Oc1ccc(/C=N/NC(=O)C(CSCc2ccccc2)NC(=O)c2ccc([N+](=O)[O-])cc2)cc1 (configuration not stated)	-9	-36	96*	16
Cc1cc(C)c(S(=O)(=O)Nc2ccc3c4c(cccc24)CC3)c(C)c1	-24	57	15	89*
CCCCCC(=O)Nc1sc(C)c(C)c1C#N	.	.	-12	.
SMILES	cytoskel mod	HUVEC tox TNFa	E-sel TNF inh	VCAM1 TNFa inh
COc1ccc(NC(=O)c2ccc(CNc3c(NC4CCCCC4)c(=O)c3=O)cc2)cc1OC	11	-15	72*	-5
O=C(Nc1nc(-c2ccncc2)cs1)c1ccc(S(=O)(=O)N2CCOCC2)cc1	0	-13	63*	-2
CC(C)=C1SC(N2CCN(c3ccc(Cl)cc3)CC2)=NC1=O	.	.	5	.
Cc1ccc(CCNC(=O)C2CCCN(S(=O)(=O)c3c(C)noc3C)C2)cc1 (configuration not stated)	-11	9	.	19
Cc1cccc(C(=O)NNC(=O)Nc2ccccc2)c1	.	.	65*	.
Cc1cc(=O)[nH]c(SCC(=O)NCc2ccco2)n1	31	19	100*	10
O=C(Nc1nnc(-c2ccco2)s1)C1CC1	12	-7	95*	3
O=C(NC(Cc1c[nH]c2ccccc12)C(=O)O)c1ccco1 (configuration not stated)	?	100*	7	?
CCCCN(CC)CCCNC(=O)C1CCN(c2ncnc3c2sc2cccc(F)c23)CC1	.	.	3	.
COC(=O)c1sc(NC(=O)CCCn2nc([N+](=O)[O-])cc2C)c(C(=O)OC)c1C	.	.	-1	.
COc1ccc(OC)c(C2C3=C(COC3=O)Nc3cc4c(cc32)OCO4)c1 (configuration not stated)	16	76	0	96*
